From PubChem
This is a sample that favours compounds with a hit; in the whole collection about 6.7% have one here.
Tcruzi prolif: T. cruzi intracellular proliferation inhibitors, primary screen, cell-based, beta-gal Tulahuen parasites, NIH3T3 host, luminescence; T. cruzi beta-gal in NIH3T3, GalScreen luminescence, 90 h; inhibition, % at 8.34 µM; 77,000 tested, 5.9% active;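 active means mean inhibition above about 93%, with at least 55% of replicates each passing it, limit read from the data, passing the limit was not always enough; inconclusive means only one of those two conditions holds; inactive means neither condition holds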
Pf Dd2 growth: P. falciparum Dd2 growth inhibitors, primary screen, SYBR Green fluorescence, single dose replicates. activity change, % at 10 µM. 72 h; stronger effect = lower value. AID 1159554, 2015. 94,000 tested, 2.3% active; in the data active means activity change below about -80%; inconclusive means no clear call, values can overlap the other calls
C diff growth: C. difficile growth inhibitors, primary screen, HTS | Clostridium difficile clinical isolate growth, OD600, 24 h; stronger effect = lower value | growth activity, negative = inhibition, % at 16 µg/mL (by protocol) | 86,000 tested, 0.25% active;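 active means mean growth activity at or below -80% and every replicate also at or below -80%; inconclusive means mean at or below -80% but some replicate above -80%; inactive means mean growth activity above -80%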;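 further: 0% = DMSO wells and -100% = levofloxacin 16 µg/mL wells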
The depositor's hits bear a star; ? = inconclusive; · = no result shown; ! = repeats disagree.

SMILES	Tcruzi prolif	Pf Dd2 growth	C diff growth
O=C(C[C@@H]1CC[C@@H]2[C@H](COC[C@H](O)CN2C(=O)Nc2ccc(Cl)c(Cl)c2)O1)NC1CCC1	-123	·	-101*!
C[C@H]1CN([C@@H](C)CO)C(=O)c2cccc(NC(=O)c3nc4ccccc4s3)c2O[C@@H]1CN(C)Cc1ccc(C(F)(F)F)cc1	94	-45	·
COc1ccc2c3c(n(C)c2c1)[C@@H](CO)N(Cc1ccc(F)cc1)CC31CCN(CC2CC2)CC1	·	-86*	0
COc1ccc(-c2ccc3n(c2=O)C[C@@H]2[C@@H](CO)[C@H](C(=O)N(C)C)N(CC4CCCC4)[C@H]32)cc1	-4	·	-4
C[C@@H]1CN([C@H](C)CO)C(=O)c2cc(NC(=O)NC3CCCCC3)ccc2O[C@@H](C)CCCCO[C@@H]1CN(C)S(=O)(=O)c1ccc(Cl)cc1	89	·	1
C[C@@H]1CCCCO[C@H](CN(C)C(=O)Cc2ccccc2)[C@H](C)CN([C@@H](C)CO)C(=O)c2cc(NC(=O)Cc3ccccc3)ccc2O1	39	-63	-8
C[C@@H]1CN([C@H](C)CO)C(=O)c2cccc(NS(=O)(=O)c3cccs3)c2O[C@H]1CN(C)Cc1ccc(Cl)c(Cl)c1	46	-3	4
O=C(C[C@H]1CC[C@H](NS(=O)(=O)c2ccccc2)[C@@H](CO)O1)N1CCN(c2ccccc2)CC1	·	2	-5
C[C@H]1CN([C@@H](C)CO)C(=O)c2cc(NS(=O)(=O)c3ccc(F)cc3)ccc2O[C@H]1CN(C)Cc1ccc(Cl)c(Cl)c1	63	-8	31
CC1C=NC(S(=O)(=O)N2CC[C@H]3[C@@H](CO)N(C)c4ccc(-c5ccccc5)cc4[C@H]32)=N1 (stereo partly drawn)	91	18	-6
COc1ccc(S(=O)(=O)Nc2ccc3c(c2)C(=O)N([C@@H](C)CO)C[C@@H](C)[C@@H](CN(C)S(=O)(=O)c2ccc(OC)cc2)OCCCC[C@H](C)O3)cc1	63	-85*	0
O=C(C[C@H]1CC[C@H]2[C@@H](COC[C@H](O)CN2C(=O)Nc2ccc(Cl)c(Cl)c2)O1)NC1CCC1	-32	·	-92*
COc1ccccc1CN1C[C@@H](C)[C@H](OC)CN(C)C(=O)c2cc(NC(=O)Nc3ccccc3OC)ccc2OC[C@H]1C	20	-89*	·
C[C@H](CO)N1C[C@H](C)[C@@H](CN(C)Cc2ccc(Oc3ccccc3)cc2)Oc2c(NC(=O)CCCCCC(=O)Nc3ccccc3N)cccc2C1=O	·	-90*	-1
O=C(C[C@@H]1C[C@@H]2c3cc(NC(=O)Nc4ccc(C(F)(F)F)cc4)ccc3O[C@@H]2[C@H](CO)O1)NCc1cc(F)ccc1F	37	-21	-15
CN1c2ccc(Br)cc2[C@H]2[C@H](CCN2C(=O)C2CCCC2)[C@@H]1CO	·	-36	2
N#Cc1cccc(-c2ccc(C3[C@@H]4CN(C(=O)C5CC5)C[C@H]3N4)cc2)c1 (stereo partly drawn)	·	-90*!	-5
C[C@H](CO)N1C[C@H](C)[C@@H](CN(C)C(=O)c2ccccc2)OCc2ccccc2-c2c(n(C)c3ccccc23)C1=O	2	-41	·
C[C@@H]1CN([C@H](C)CO)C(=O)c2cc(NC(=O)Nc3ccc(C(F)(F)F)cc3)ccc2O[C@@H](C)CCCCO[C@H]1CN(C)C(=O)Nc1ccc(F)cc1	87	-17	4
O=C(C[C@@H]1CC[C@H]2[C@@H](COC[C@H](O)CN2C(=O)Nc2ccc(Cl)c(Cl)c2)O1)NCc1ccc(F)cc1	15	8	-84*
CCC(=O)Nc1ccc2c(c1)C(=O)N(C)C[C@H](OC)[C@H](C)CN(C(=O)CC1CC1)[C@H](C)CO2	-1	42	·
C[C@H](CO)N1C[C@H](C)[C@H](CN(C)CC2CCCCC2)Oc2ccc(NC(=O)Nc3ccc(C(F)(F)F)cc3)cc2C1=O	81	-69	23
C[C@@H]1CCCCO[C@@H](CN(C)C(=O)Nc2ccccc2)[C@@H](C)CN([C@@H](C)CO)C(=O)c2cc(NC(=O)Nc3cccc4ccccc34)ccc2O1	·	?	-2
C/C=C/c1ccc([C@@H]2[C@@H](CO)N[C@@H]2CN(C)S(=O)(=O)c2ccccc2)cc1	14	-6	19
CO[C@@H]1CN(C)C(=O)c2cc(NC(=O)Nc3ccc(C(F)(F)F)cc3)ccc2OC[C@@H](C)NC[C@@H]1C	-11	-81*	·
SMILES	Tcruzi prolif	Pf Dd2 growth	C diff growth
COc1ccc2c3c([nH]c2c1)[C@H](CO)N(C(=O)Nc1ccc(F)cc1)CC31CCN(Cc2cc(-c3ccccc3)on2)CC1	·	-87*	4
COc1ccc(-c2ccc3c(c2)[C@H]2[C@H](CCN2C(=O)C2CCCC2)[C@H](CO)N3C)cc1	·	-85*	-5
C[C@H](NC(=O)[C@H]1[C@H](CO)[C@H]2Cn3c(cccc3=O)[C@@H]1N2C(=O)C1CCC1)c1ccccc1	-16	·	-2
COc1ccccc1NC(=O)N1CC[C@@H]2[C@H]1c1cc(-c3ccc(F)cc3)ccc1N(C)[C@H]2CO	85	-14	15
O=C(C[C@@H]1CC[C@H]2[C@@H](COC[C@@H](O)CN2C(=O)c2ccc(F)cc2)O1)NCCCN1CCOCC1	-89	9	·
C[C@@H]1CN([C@@H](C)CO)C(=O)c2cc(NC(=O)Nc3ccccc3)ccc2O[C@@H]1CN(C)Cc1ccc(-c2ccccc2)cc1	46	27	28
COc1ccc(S(=O)(=O)N(C)C[C@@H]2OCCCC[C@H](C)Oc3ccc(NC(=O)Nc4c(C)noc4C)cc3C(=O)N([C@H](C)CO)C[C@@H]2C)cc1	25	-67	-3
OC[C@@H]1[C@H](c2ccc(C3=CCCC3)cc2)[C@@H](CNC2CCCC2)N1CC1CC1	·	-91*	42
C[C@H]1CN([C@@H](C)CO)C(=O)c2cc(NC(=O)NC3CCCCC3)ccc2O[C@@H]1CN(C)Cc1ccc(Cl)c(Cl)c1	50	13	-9
COc1ccc2c3c(n(C)c2c1)[C@@H](CO)N(C(=O)Nc1ccc(F)cc1)CC31CN(Cc2ccccn2)C1	·	-57	-3
O=C(C[C@@H]1C=C[C@H](NC(=O)c2ccncc2)[C@H](CO)O1)NCC1CCCCC1	·	·	2
COc1ccc(S(=O)(=O)Nc2ccc3c(c2)CC(=O)N([C@@H](C)CO)C[C@@H](C)[C@@H](CN(C)Cc2ccccc2)O3)cc1	74	-12	-8
